The source of these data is article PMC11062922 (Nature Chemical Biology, 2023).

Holding throughout (parameters): species or system human, MV4-11 + K-562 + COLO205 + SK-N-BE2 + OVCAR-8
The subject of one assay is ADCK3. The note with it: read-out: apparent Kd, n = 1.
For a further assay, the system named is DHCR24. The conditions noted are these: read-out: apparent Kd; compound concentrations:100 nM and 1000 nM (sheet 'Samples'); n = 1.
The next assay has as its system T1, DJA1.
T1 construct: gene DNAJA1
The conditions noted are these: read-out: apparent Kd; compound concentrations:100 nM and 1000 nM (sheet 'Samples'); n = 1.

The subject of another assay is ERBB3. The conditions noted are these: read-out: apparent Kd; compound concentrations:100 nM and 1000 nM (sheet 'Samples'); n = 1.
The subject of a further assay is PI4KA. The conditions noted are these: read-out: apparent Kd; compound concentrations:100 nM and 1000 nM (sheet 'Samples'); n = 1.
For another assay, the system named is PI4KB. The note with it: read-out: apparent Kd; compound concentrations:100 nM and 1000 nM (sheet 'Samples'); n = 1.
The test system of another assay is PIK3C2A. The note with it: read-out: apparent Kd; compound concentrations:100 nM and 1000 nM (sheet 'Samples'); n = 1.
The next assay relates to PIK3C2B. The conditions noted are these: read-out: apparent Kd; compound concentrations:100 nM and 1000 nM (sheet 'Samples'); n = 1.
Another assay has as its system PIK3CA. The note with it: read-out: apparent Kd; compound concentrations:100 nM and 1000 nM (sheet 'Samples'); n = 1.
A further assay deals with PIK3CB. The note with it: read-out: apparent Kd; compound concentrations:100 nM and 1000 nM (sheet 'Samples'); n = 1.
In another assay the test system is PIK3CD. The note with it: read-out: apparent Kd, n = 1.
For the next assay, the system named is PRKDC. The note with it: read-out: apparent Kd, n = 1.
The next assay has as its system ERCC2. The note with it: read-out: apparent Kd; compound concentrations:100 nM and 1000 nM (sheet 'Samples'); n = 1.
A further assay has as its system MAP4K5. The conditions noted are these: read-out: apparent Kd; compound concentrations:100 nM and 1000 nM (sheet 'Samples'); n = 1.
The next assay relates to ADCK1. The conditions noted are these: read-out: apparent Kd; compound concentrations: 100 nM and 1000 nM (sheet 'Samples'), CATDS: 6.3645310719154996E-2; n = 1.
For the next assay, the system named is FLT3. The note with it: read-out: apparent Kd; compound concentrations: 100 nM and 1000 nM (sheet 'Samples'), CATDS: 0.35383441234921298; n = 1.
For a further assay, the system named is JAK2. The conditions noted are these: read-out: apparent Kd; compound concentrations: 100 nM and 1000 nM (sheet 'Samples'), CATDS: 0.243308820463081; n = 1.
The test system of a further assay is LIMK1. The note with it: read-out: apparent Kd, compound concentrations: 100 nM and 1000 nM (sheet 'Samples'), n = 1.
A further assay concerns LYN. The conditions noted are these: read-out: apparent Kd; compound concentrations: 100 nM and 1000 nM (sheet 'Samples'), CATDS: 6.5965838221970899E-2; n = 1.
In another assay the test system is MAPK14. The note with it: read-out: apparent Kd, compound concentrations: 100 nM and 1000 nM (sheet 'Samples'), n = 1.
The subject of another assay is MTOR. The conditions noted are these: read-out: apparent Kd; compound concentrations: 100 nM and 1000 nM (sheet 'Samples'), CATDS: 8.3808219559409397E-2; n = 1.
For another assay, the system named is PRKACG. The note with it: read-out: apparent Kd; compound concentrations: 100 nM and 1000 nM (sheet 'Samples'), CATDS: 7.8396451474863002E-2; n = 1.
For the next assay, the system named is RET. The note with it: read-out: apparent Kd; compound concentrations: 100 nM and 1000 nM (sheet 'Samples'), CATDS: 7.1676948179133407E-2; n = 1.
The subject of another assay is T2, T10.
T2 construct: gene NAT10
The note with it: read-out: apparent Kd; compound concentrations: 100 nM and 1000 nM (sheet 'Samples'), CATDS: 5.8337212061708103E-2; n = 1.

The subject of another assay is CSNK1A1. The note with it: read-out: apparent Kd; compound concentrations: 100 nM and 1000 nM (sheet 'Samples'), CATDS: 0.108738920150242; n = 1.
Another assay deals with CSNK1D. The conditions noted are these: read-out: apparent Kd; compound concentrations: 100 nM and 1000 nM (sheet 'Samples'), CATDS: 0.110076630605661; n = 1.
The subject of the next assay is CSNK1E. The note with it: read-out: apparent Kd; compound concentrations: 100 nM and 1000 nM (sheet 'Samples'), CATDS: 0.12792065759961399; n = 1.
A further assay concerns ILK. The conditions noted are these: read-out: apparent Kd; compound concentrations: 100 nM and 1000 nM (sheet 'Samples'), CATDS: 9.4718278447494406E-2; n = 1.
The subject of another assay is MAP2K2. The conditions noted are these: read-out: apparent Kd; compound concentrations: 100 nM and 1000 nM (sheet 'Samples'), CATDS: 0.102896761563019; n = 1.
The test system of another assay is MAPK10. The note with it: read-out: apparent Kd; compound concentrations: 100 nM and 1000 nM (sheet 'Samples'), CATDS: 5.09024054826294E-2; n = 1.
The test system of another assay is MAPK9. The note with it: read-out: apparent Kd; compound concentrations: 100 nM and 1000 nM (sheet 'Samples'), CATDS: 5.50671155445017E-2; n = 1.
For a further assay, the system named is MAPKAPK2. The note with it: read-out: apparent Kd; compound concentrations: 100 nM and 1000 nM (sheet 'Samples'), CATDS: 5.16854933400041E-2; n = 1.
The test system of the next assay is NNT. The note with it: read-out: apparent Kd; compound concentrations: 100 nM and 1000 nM (sheet 'Samples'), CATDS: 4.6144486459290798E-2; n = 1.
Another assay relates to PRKAG1. The note with it: read-out: apparent Kd; compound concentrations: 100 nM and 1000 nM (sheet 'Samples'), CATDS: 9.6836813668462501E-2; n = 1.
In the next assay the test system is VDAC3. The conditions noted are these: read-out: apparent Kd; compound concentrations: 100 nM and 1000 nM (sheet 'Samples'), CATDS: 4.4921279998790198E-2; n = 1.
Setting [1] is: compound concentrations:100 nM and 1000 nM (sheet 'Samples').

Read-outs that look alike come from different tables or passages of the source.

Turning to `COc1ccc(-c2cc3c(C)nc(N)nc3n([C@H]3CC[C@H](OCCO)CC3)c2=O)cn1` [PFE-PKIS_29], the potency estimated from few doses with ADCK3 (setting [1]) was 1460 nM; in the assay on DHCR24, 1750 nM; with DJA1 it was 1960 nM; in the assay with ERBB3, 453 nM; with PI4KA, 61.5 nM; in the assay on PI4KB it was 702 nM. In addition, the potency estimated from few doses was 999 nM in the assay with PIK3C2A; 34.9 nM with PIK3C2B; 1.27 nM in the assay on PIK3CA; 10.3 nM with PIK3CB; 0.67 nM in the assay on PIK3CD (setting [1]); 817 nM in the assay on PRKDC (setting [1]).

Regarding `Nc1ncc(-c2cccnc2)c2scc(-c3ccc4c(c3)CCN4C(=O)Cc3ccccc3)c12` [GSK683281A], the potency estimated from few doses with ADCK3 (setting [1]) was 760 nM; with ERCC2 it was 1560 nM; in the assay on MAP4K5 it was 1560 nM.

`CN(c1ccc(NC(=O)Nc2cc(C(F)(F)F)ccc2F)cc1)c1ccnc(Nc2ccc(S(N)(=O)=O)cc2)n1` [GW809893X]: the potency estimated from few doses in the assay on ADCK1 is 1370 nM; with FLT3, 36.1 nM; in the assay on JAK2, 65 nM; with LIMK1 (CATDS: 6.0612482504371901E-2) it was 1630 nM; in the assay on LYN, 1210 nM; in the assay with MAPK14 (CATDS: 7.0797769182365994E-2), 973 nM. Besides, the potency estimated from few doses is 610 nM with MTOR; 107 nM with PIK3CD (compound concentrations: 100 nM and 1000 nM (sheet 'Samples'), CATDS: 0.184193400818676); 728 nM with PRKACG; 1020 nM with PRKDC (compound concentrations: 100 nM and 1000 nM (sheet 'Samples'), CATDS: 6.9640678326095301E-2); 938 nM with RET; 1880 nM with T10.

`Cl.Fc1ccc(-c2nc3n(c2-c2ccncc2)CCS3)cc1` [SKF-86002-A2]: the potency estimated from few doses in the assay on ADCK3 (compound concentrations: 100 nM and 1000 nM (sheet 'Samples'), CATDS: 0.13841841759658599) was 74.5 nM; in the assay on CSNK1A1, 113 nM; in the assay on CSNK1D it was 110 nM; in the assay on CSNK1E, 84.8 nM; with ILK, 148 nM; with LIMK1 (CATDS: 4.5083762748743803E-2) it was 1770 nM. The potency estimated from few doses is 125 nM in the assay on MAP2K2; 946 nM in the assay on MAPK10; 104 nM with MAPK14 (CATDS: 0.11352717514973699); 681 nM in the assay with MAPK9; 885 nM in the assay with MAPKAPK2; 1550 nM in the assay on NNT. Further, the potency estimated from few doses with PRKAG1 was 141 nM; with VDAC3 it was 1810 nM.
